Bioassay records (PubChem)
Sampled rows, rich in hits. Any-hit rate of the full collection: about 8.1%.
ClpP mod – qHTS Assay for Activators of ClpP. ATP-dependent Clp protease proteolytic subunit (Bacillus subtilis (strain 168)), P80244. purified B. subtilis ClpP, FRET peptide cleavage, 20 min. Potency, µM (highest dose often 57.5 µM), for the others: at the top dose activity change, negative = active. 340,000 tested, 1.9% active. AID 651965, 2013; active means well fitted falling curve with a large enough effect; inconclusive means small, poorly fitted or top-dose-only effect; inactive means no such curve, though single readings can be large or run the other way; further: the source files actives as falling curves though it sought activators and does not explain the sign; nearly all actives have a fitted effect of over 65% in size
Target sequence (P80244 whole entry, looked up): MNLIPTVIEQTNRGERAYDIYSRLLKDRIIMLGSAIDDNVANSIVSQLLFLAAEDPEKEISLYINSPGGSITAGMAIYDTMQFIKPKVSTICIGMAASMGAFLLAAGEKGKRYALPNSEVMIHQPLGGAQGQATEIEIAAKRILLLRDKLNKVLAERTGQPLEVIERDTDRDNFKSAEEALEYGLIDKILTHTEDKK
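FRET quenching reversal measured ClpP activation: 10 microg/mL B. subtilis ClpP at pH 8 with the FRET-FV decapeptide, read at 430 nm after 320 nm excitation. The 20-min minus 0-min signal was scaled between DMSO/no-enzyme wells and ADEP (5.8 microM final).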
Sfp inh – blocks B. subtilis Sfp PPTase activity | Q9F4F7 | 310,000 tested, 3.5% active | Potency, µM, without a hit: largest response in the series, negative = inhibition, actives largely listed as inhibitors | AID 1490 | Biochemical Sfp PPTase activity, qHTS;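 further: the enzyme is Sfp with the accession as filed and its product quenches rhodamine fluorescence; 0% = enzyme reaction without inhibitor and -100% = no enzyme wells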
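Reaction rates are the 30-min fluorescence difference (ex 525, em 598 nm) in wells containing 15 nM Sfp, 5 uM rhodamine-CoA and 12.5 uM BHQ-2-YbbR at pH 7.6 with 10 mM MgCl2.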
RORgamma inh – inhibitors of mouse ROR gamma transcriptional activity | P51450 | Drosophila S2 Gal4-RORgamma UAS-luciferase reporter, 20 h | Potency, µM (top dose mostly 53.6 µM), for inactives: top-dose activity change, negative = inhibition, most hits filed as inhibitors | 310,000 tested, 5.4% active | AID 2551; further: on the % scale 0 is the no-effect control and ±100 the full control effect; nearly all actives have a fitted effect of over 60% in size
Target sequence (P51450 whole entry, looked up, the tested form may be a part): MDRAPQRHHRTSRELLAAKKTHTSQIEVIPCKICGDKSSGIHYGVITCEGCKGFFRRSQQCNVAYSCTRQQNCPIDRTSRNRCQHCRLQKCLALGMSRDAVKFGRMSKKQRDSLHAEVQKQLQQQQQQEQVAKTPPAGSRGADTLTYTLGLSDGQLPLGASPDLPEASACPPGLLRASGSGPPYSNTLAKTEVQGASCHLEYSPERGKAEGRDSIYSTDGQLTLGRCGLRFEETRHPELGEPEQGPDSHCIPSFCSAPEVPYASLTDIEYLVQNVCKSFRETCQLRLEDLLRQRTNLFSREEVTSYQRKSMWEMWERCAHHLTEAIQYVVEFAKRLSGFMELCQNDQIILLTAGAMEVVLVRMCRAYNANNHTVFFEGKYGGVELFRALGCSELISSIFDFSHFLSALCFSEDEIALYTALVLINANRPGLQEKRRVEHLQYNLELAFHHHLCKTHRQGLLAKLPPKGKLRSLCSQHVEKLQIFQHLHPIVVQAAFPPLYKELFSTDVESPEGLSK
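A Gal4/UAS one-hybrid system in insect cells: metallothionein-promoter Gal4–ROR gamma fusion plus Photinus luciferase reporter. Copper sulfate 700 uM final, 20 hr ambient incubation, luminescent detection after 10 min with reagent.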
VP16 counter – Gal4-VP16 reporter inhibition counter-screen; Potency, µM (series often up to 53.6 µM), for the others: at the highest dose activity, negative = inhibition, most hits filed as inhibitors; 310,000 tested, 3.5% active; Drosophila S2 Gal4-VP16 UAS-luciferase, luminescence, 20 h;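 further: Gal4-VP16 expression switched on by copper sulfate through the metallothionein promoter; on the % scale 0 is the no-effect control and ±100 the full control effect; nearly all actives have a fitted effect of over 50% in size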
Epigenetic reg – epigenetic control regulation, reporter derepression | murine LDR cells, GFP reporter derepression, 30 h | Potency, µM (top dose mostly 53.9 µM), without a hit: top-dose GFP activation, hits mostly activators | 280,000 tested, 0.2% active | AID 1865; further: % of control where 0% means no effect; nearly all actives have a fitted effect of over 60% in size
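GFP-positive cell count by laser-scanning cytometry (objects 20–120 um) after 30 h, 37 C compound exposure of murine LDR cells; reporter is CMV-GFP integrated at a silenced locus, inducible by HDAC or DNMT inhibitors.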
PINK1 modulator – modulators of PINK1 expression | 410,000 tested, 0.2% active | PINK1 immunofluorescence, high-content cytometry, 24 h | AID 624263 | Potency, µM (highest dose often 76.6 µM), without a hit: top-dose activation (PINK1 increase), actives largely listed as activators; active means well fitted activation curve with a large enough effect; inconclusive means small, poorly fitted or top-dose-only effect; cell line not stated here; further: % of control where 0% means no effect; nearly all actives have a fitted effect of over 65% in size
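Decision-based qHTS: stable cells, 24 h exposure to five compound concentrations, CCCP as control. Fixed cells stained for PINK1 plus nuclear, mitochondrial and cell markers, cytometer read.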
The depositor's hits bear a star; ? = inconclusive; · = no result given; ! = not confirmed by another sample; [ ] = remark or other dose. Unless noted, the call rests on the fitted dose curve; in most records, active means well fitted curve in the direction sought with a large enough effect; inconclusive means small, poorly fitted or top-dose-only effect, or another doubt; inactive means no such curve, though single readings can be large; an effect the other way counts as inactive or inconclusive. Potency means the concentration at half of the fitted maximal effect.

SMILES	ClpP mod	Sfp inh	RORgamma inh	VP16 counter	Epigenetic reg	PINK1 modulator
O=C(CN1C(=O)c2ccccc2S1(=O)=O)c1ccc2c(c1)OCCO2	-2%	5%	0.025µM*	0.56µM*	-1%	3%
O=C(N/N=C(\CC(=O)c1cccs1)C(F)(F)F)c1ccncc1	·	25%	-19%	-29%	2%	-1%
O=C(N/N=C/C=C\c1ccccc1[N+](=O)[O-])c1cc(-c2ccc3ccccc3c2)n[nH]1	·	-22%	3.2µM*	4.5µM*	-1%	6%
O=C(COc1ccccc1C(=O)Nc1ccccc1)Nc1cccc(Cl)c1	-3%	·	·	·	·	6%
FC(F)(F)Oc1ccc(NC(=S)Nc2ccccc2N2CCOCC2)cc1	·	-5%	7.9µM*	?	-1%	?
Cc1ccc(NC(=O)Cn2c(O)c(N=NC(N)=S)c3ccccc32)cc1	·	12%	?	?	·	18%
COc1cccc(CNC2CCCc3ccccc32)c1OC (stereo not drawn)	·	-7%	-8%	1%	5%	2%
CCc1ccc(NC(=O)CSc2nc3c([nH]c4ccccc43)c(=O)n2C)cc1	-5%	·	·	·	4%	1%
COc1cc(/C=N/O)ccc1OCc1ccccc1Cl	·	-9%	1µM*	5µM*	1%	2%
Cc1ccc(C(=O)Nc2cccc(-c3cn4ccccc4n3)c2)cc1	·	-4%	-29%	-3%	-6%	5%
Cc1cc(C)n(C(=O)c2c([N+](=O)[O-])c(C)nn2C)n1	1%	14%	26%	-13%	1%	6%[38.3 µM]
COc1ccc(CC(=O)N2N=C(c3ccncc3)CC2(O)C(F)(F)F)cc1 (stereo not drawn)	0%	24%	11µM*	-3%	0%	10%
CN(C)CCCN=Cc1c(-c2ccccc2)[nH]n(-c2nc3ccccc3s2)c1=O	·	50µM*	0%	-13%	0%	-4%
N#C/C(=C/c1ccc(N2CCCCCC2)o1)c1ccc(F)cc1	32µM*	·	·	·	·	21%
CCN1C(=O)[C@H]2[C@H]3[C@H](O)[C@H](O)C/C(=N/NC(=O)OCc4ccccc4)[C@@H]3CC[C@@H]2C1=O	·	6%	-14%[10 µM]	-4%[10 µM]	1%[10.1 µM]	·
CC(C)(C)c1ccc(C2CC2C(=O)N/N=C\c2ccc[nH]2)cc1 (stereo not drawn)	·	15%	10µM*	6.3µM*	2%	?
O=C(Cn1c(=O)c2ccccc2n(CC(=O)Nc2ccc(Cl)cc2)c1=O)NCCc1ccccc1	2%	·	·	·	2%	8%
CCN(CC(=O)NCCc1ccc(Cl)cc1)Cc1nc2ccccc2c(=O)[nH]1	·	-3%	2.2µM*	?	-1%	-1%
O=C(NC(=S)Nc1ccc(S(=O)(=O)N2CCCC2)cc1)C1CC1	-3%	-19%	10µM*	-1%	-1%	-1%
CN(C)/C=C1\NC(=S)N(c2ccccc2)C1=O	·	50µM*	-21%	1%	0%	1%
CN(C)c1ccc(/C=N/Nc2ccc(-n3ccnc3)nn2)cc1	-2%	45µM*	7%	7%	-3%	5%
O=C(O)/C=C/c1ccc(O)c(O)c1	-6%	56µM*!	?	-1%	4%	0%
CCCNC(=S)Nc1ccc(F)cc1F	1%	-2%	?	9%	6%	2%
O=C(c1cccc(Br)c1)N1CCCc2ccccc21	0%	-1%	?	-1%	·	7%
Cc1ccc(/C=N/NC(=O)c2cc(C3CC3)nc3ccccc23)o1	-2%	50µM*	?	?	1%	8%
SMILES	ClpP mod	Sfp inh	RORgamma inh	VP16 counter	Epigenetic reg	PINK1 modulator
CCCCNC(=S)N(C)/N=C/c1c(C)[nH]c2ccccc12	0%	-4%	13µM*	?	0%	12%
O=C(N/N=C/c1ccc[nH]1)c1ccccc1OCc1ccccc1Cl	·	-8%	10µM*	?	3%	-1%
CC(C)(C)n1nnnc1C(c1cccnc1)N(Cc1ccccc1)Cc1ccco1 (stereo not drawn)	-16%	1%	-10%	-13%	-1%	1%
CCN(CC)S(=O)(=O)c1ccc2c(c1)N(CC(=O)N1CCN(c3cccc(C)c3C)CC1)C(=O)CO2	-1%	·	·	·	-1%	0%
C=CCn1c(SCC(=O)Nc2cc(C)on2)nc2c([nH]c3ccccc32)c1=O	-7%	0%	?	11µM*	·	21%
CC1CCN(C2(O)C(=O)Nc3ccc([N+](=O)[O-])cc32)CC1 (stereo not drawn)	-5%	9%	-7%	-6%	-1%	0%
CN(C)c1ccc(NC(=O)Cn2nnc3sc4c(c3c2=O)CCC(C(C)(C)C)C4)cc1 (stereo not drawn)	1%	·	·	·	-4%	2%
O=C(NCCc1ccc(Cl)cc1)c1ccc2c(c1)N(Cc1ccccc1)C(=O)CS2	-2%	·	·	·	2%	1%
CCCC(C)NC(=S)NC(=O)c1cc(S(=O)(=O)N2CCOCC2)ccc1C (stereo not drawn)	-4%	5%	?	?	-2%	3%
CCCC1=NN(C(=O)Cc2ccc(OC)c(OC)c2)C(O)(C(F)(F)F)C1 (stereo not drawn)	-3%	2%	?	-19%	0%	0%
NC(=O)C(OC(=O)CNC(=O)C1CCCCC1)c1ccccc1 (stereo not drawn)	1%	·	·	·	·	1%
COc1ccc(CSCC(=O)N/N=C/c2ccccc2O)cc1	·	14%	0.71µM*	3.2µM*	-1%[10.1 µM]	0%
COc1cc(-c2nnc(SCCOc3ccc(Cl)cc3C)o2)cc(OC)c1OC	-8%	·	·	·	-6%	-1%
c1ccc2c(c1)nc(-c1ccncc1)n2CCNc1nc(CN2CCCCC2)cs1	-2%	-20%	8%	-8%	·	0%
O=C(Cn1nnc(-c2ccccc2Cl)n1)N/N=C/c1ccc(-c2cccc(Cl)c2)o1	93%	3%	7.1µM*	6.3µM*	1%	4%
Cn1c(CNC(=O)CSc2n[nH]c(-c3ccccc3Cl)n2)nc2ccccc21	0%	·	·	·	5%	0%
Cc1nc(-c2ccc(Cl)cc2)sc1CCNC(=O)C(=O)Nc1ccc(F)cc1F	-5%	·	·	·	5%	2%
Cc1cccc(-n2c(CNC(=O)Cc3ccccc3)n[nH]c2=S)c1	·	13%	-32%	9%	3%	2%
CSc1cccc(NC(=O)c2cccc(N3CCCS3(=O)=O)c2)c1	1%	·	·	·	1%	0%
Cc1ccc(C2=NN(C(=O)c3ccccc3F)C(c3ccccc3F)C2)cc1 (stereo not drawn)	0%	50µM*	-18%	-5%	·	1%
Cc1n[nH]c(=S)n1/N=C/c1ccc(OCc2ccc(Cl)cc2)cc1	0%	-24%	5.6µM*	-13%	4%	-1%
O=C(c1ccco1)N1CCN(C(c2ccccc2Cl)c2nnnn2Cc2ccco2)CC1 (stereo not drawn)	-1%	50µM*	?	?	0%	-1%
